Assay results as given in PubChem BioAssay AID1159580 (chemical genetic matrix, 2015).
Values joined by “and” are separate entries in the source; they are usually repeats but may differ in a detail not shown here. Equal values may be shown once. The whole screen tested about 5,500 compounds, of which about 2,000 (36%) were called active. Not shown: some 18% with an inconclusive outcome. Rule as the data show it: active = normalized growth mostly below about 0.91 (no sharp cut-off); inconclusive = no clear call, values can overlap the other calls; inactive = mostly above about 0.92. Some of the results follow.

Assay: chemical genetic growth profiling, strain panel (AID 1159580);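 also: tested at 20 µM; growth read once vehicle control cultures reached saturation at 30 °C; 1 = growth at the plate median or of vehicle wells; lower values mean less growth of the strain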
Conditions: S. cerevisiae deletion strains, growth OD

Measured: normalized growth

CNCCCC12CCC(c3ccccc31)c1ccccc12
inactive: locus YAL013W, strain DEP1, hits give low values 0.974 and 1.01 | locus YAL021C, strain ccr4, hits give low values 0.931 | locus YAL030W, strain snc1, hits give low values 0.999 | locus YAL040C, strain CLN3, hits give low values 1 | locus YBL061C, strain skt5, hits give low values 0.979 | locus YBR009C, strain hhf1, hits give low values 0.992 | locus YBR021W, strain FUR4, hits give low values 0.948 | locus YBR023C, strain chs3, hits give low values 0.957 | locus YBR171W, strain sec66, hits give low values 0.99 | locus YBR229C, strain ROT2, hits give low values 0.974 | locus YBR231C, strain swc5, hits give low values 0.956 | locus YBR279W, strain paf1, hits give low values 0.971 | locus YCL011C, strain gbp2, hits give low values 0.963 | locus YCL016C, strain dcc1, hits give low values 0.976 | locus YCL029C, strain bik1, hits give low values 0.994 | locus YCL061C, strain MRC1 (second series), hits give low values 0.999 | locus YCL069W, strain vba3, hits give low values 1.01 | locus YCR088W, strain abp1, hits give low values 0.998 | locus YDL005C, strain med2, hits give low values 0.972 | locus YDL035C, strain GPR1, hits give low values 0.998 | locus YDL040C, strain nat1, hits give low values 0.989 | locus YDL074C, strain BRE1, hits give low values 0.97 | locus YDL101C, strain DUN1, hits give low values 0.981 | locus YDL134C, strain PPH21, hits give low values 0.984 | locus YDL185W, strain tfp1, hits give low values 0.978 | locus YDL192W, strain arf1, hits give low values 0.991 | locus YDR001C, strain nth1, hits give low values 0.975 | locus YDR069C, strain doa4, hits give low values 0.918 | locus YDR101C, strain arx1, hits give low values 1.01 | locus YDR137W, strain rgp1, hits give low values 1.02 | locus YDR159W, strain sac3, hits give low values 0.95 | locus YDR162C, strain NBP2, hits give low values 0.996 | locus YDR195W, strain ref2 1.03 | locus YDR297W, strain sur2, hits give low values 0.975 | locus YDR318W, strain mcm21, hits give low values 0.973 | locus YDR334W, strain swr1, hits give low values 0.995 | locus YDR335W, strain msn5, hits give low values 0.982 | locus YDR363W, strain ESC2, hits give low values 1.01 | locus YDR388W, hits give low values 0.983 | locus YDR392W, strain spt3, hits give low values 0.999 | locus YDR502C, strain sam2, hits give low values 0.976 | locus YEL003W, strain gim4, hits give low values 0.978 | locus YEL037C, strain rad23, hits give low values 0.997 | locus YEL061C, strain CIN8 (second series), hits give low values 0.975 | locus YEL061C, strain CIN8, hits give low values 1.01 | locus YER002W, strain NOP16, hits give low values 1 | locus YER015W, strain faa2, hits give low values 0.978 | locus YER016W, strain bim1, hits give low values 0.996 | locus YER110C, hits give low values 0.989 | locus YER111C, strain swi4, hits give low values 0.995 | locus YER155C, strain BEM2 (second series), hits give low values 0.977 | locus YER155C, strain BEM2, hits give low values 1.01 | locus YER167W, strain BCK2, hits give low values 0.989 | locus YFR010W, strain ubp6, hits give low values 0.982 | locus YGL078C, strain dbp3, hits give low values 0.99 | locus YGL086W, strain mad1, hits give low values 0.969 | locus YGL167C, strain pmr1, hits give low values 1 | locus YGL173C, strain kem1, hits give low values 0.993 | locus YGL227W, strain vid30, hits give low values 1 | locus YGL240W, strain doc1, hits give low values 0.989 | locus YGL248W, strain PDE1, hits give low values 0.964 | locus YGL253W, strain hxk2, hits give low values 0.988 | locus YGR135W, strain pre9, hits give low values 0.94 | locus YGR229C, strain SMI1, hits give low values 0.941 and 0.953 | locus YGR252W, strain gcn5, hits give low values 0.841 | locus YHR013C, strain ard1, hits give low values 0.976 | locus YHR027C, strain rpn1, hits give low values 0.96 | locus YHR030C, strain SLT2, hits give low values 0.997 and 1.01 | locus YHR079C, strain IRE1 (second series), hits give low values 0.997 | locus YHR079C, strain IRE1, hits give low values 1.01 | locus YHR094C, strain hxt1, hits give low values 0.997 | locus YHR129C, strain ARP1, hits give low values 0.995 | locus YHR142W, strain chs7, hits give low values 0.91 | locus YHR200W, strain rpn10, hits give low values 0.991 | locus YIL066C, strain RNR3, hits give low values 0.992 | locus YIL073C, strain SPO22, hits give low values 0.918 | locus YIL125W, strain kgd1, hits give low values 0.981 | locus YIR030C, strain dcg1, hits give low values 0.99 | locus YJL092W, strain hpr5, hits give low values 0.971 | locus YJL095W, strain BCK1 (second series), hits give low values 0.973 | locus YJL095W, strain BCK1, hits give low values 0.941 and 0.998 | locus YJL115W, strain asf1, hits give low values 0.97 | locus YJL129C, strain trk1, hits give low values 1.01 | locus YJL134W, strain LCB3, hits give low values 0.982 | locus YJL154C, strain vps35, hits give low values 0.975 | locus YJL164C, strain tpk1, hits give low values 0.989 | locus YJL166W, strain qcr8, hits give low values 0.958 | locus YJL168C, strain set2, hits give low values 0.998 | locus YJL187C, strain SWE1 (second series), hits give low values 0.979 | locus YJL187C, strain SWE1, hits give low values 0.973 | locus YJR043C, strain POL32, hits give low values 1.01 | locus YJR066W, strain TOR1, hits give low values 0.949
active: locus YAL026C, strain drs2, hits give low values 0.768
